Laboratory results published in ChEMBL document CHEMBL3988442, “University of Dundee, Small-Polar-MMV Screening Library” (2021).
For part of these data: Potency and affinity values are given separately.

Experiments:
Set-up in all cases: scale not given: direction of the effect not stated beside the values
[1] = target: Protein translocase subunit SecA (Escherichia coli (strain K12)) (UniProt P10408); assay: Assay to Identify E. coli SecA ATPase Inhibitors; format: functional; conditions: 30 µM
[2] = target: T1, Ubiquitin-activating enzyme e1, putative (Leishmania donovani (strain BPK282A1)) (UniProt E9BSI1); assay: Leishmania donovani Ubiquitin Activating Enzyme (LdE1); format: functional; conditions: 30 µM
T1 sequence (whole entry): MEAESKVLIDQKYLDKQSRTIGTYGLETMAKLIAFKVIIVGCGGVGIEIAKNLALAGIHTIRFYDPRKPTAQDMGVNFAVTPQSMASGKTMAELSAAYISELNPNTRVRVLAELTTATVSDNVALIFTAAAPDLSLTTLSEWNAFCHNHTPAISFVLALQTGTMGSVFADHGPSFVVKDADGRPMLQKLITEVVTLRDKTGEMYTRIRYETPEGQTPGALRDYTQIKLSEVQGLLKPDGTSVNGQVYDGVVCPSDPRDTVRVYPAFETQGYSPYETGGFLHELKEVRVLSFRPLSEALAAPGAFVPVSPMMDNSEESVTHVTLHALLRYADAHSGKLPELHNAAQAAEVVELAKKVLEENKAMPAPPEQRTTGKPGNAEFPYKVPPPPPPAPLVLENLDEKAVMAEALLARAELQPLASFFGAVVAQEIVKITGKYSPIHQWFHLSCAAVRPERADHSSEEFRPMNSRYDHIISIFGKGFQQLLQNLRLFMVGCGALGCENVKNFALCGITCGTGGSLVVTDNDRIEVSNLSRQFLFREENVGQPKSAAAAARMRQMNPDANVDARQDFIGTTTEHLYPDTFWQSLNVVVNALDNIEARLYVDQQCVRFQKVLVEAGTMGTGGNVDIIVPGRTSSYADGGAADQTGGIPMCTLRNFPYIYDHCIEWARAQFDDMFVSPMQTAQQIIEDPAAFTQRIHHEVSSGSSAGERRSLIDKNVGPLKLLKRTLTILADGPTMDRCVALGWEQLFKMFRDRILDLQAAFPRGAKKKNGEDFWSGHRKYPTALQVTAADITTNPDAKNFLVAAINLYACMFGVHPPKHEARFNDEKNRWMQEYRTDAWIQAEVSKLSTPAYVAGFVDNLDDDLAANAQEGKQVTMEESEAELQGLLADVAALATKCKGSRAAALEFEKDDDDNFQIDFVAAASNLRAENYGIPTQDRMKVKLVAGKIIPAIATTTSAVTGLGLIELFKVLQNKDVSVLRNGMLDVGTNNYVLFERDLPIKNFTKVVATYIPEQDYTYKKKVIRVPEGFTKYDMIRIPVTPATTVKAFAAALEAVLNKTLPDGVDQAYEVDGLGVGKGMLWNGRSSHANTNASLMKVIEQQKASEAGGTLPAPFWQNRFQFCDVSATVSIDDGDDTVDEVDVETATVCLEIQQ

[3] = target: AMP-activated protein kinase, AMPK (Homo sapiens) (UniProt P54646+O43741+P54619+Q9UGJ0+Q9Y478+Q13131+Q9UGI9); assay: AMP-dependent Kinase enzyme assay. An in vitro enzyme assay that detects ADP turnover that is directly proportional to AMPK activity. This uses naive AMPK that is activated during the assay with MK-8722; format: functional; conditions: 30 µM
[4] = target: Sialic acid-binding Ig-like lectin 9 (Homo sapiens) (UniProt Q9Y336); assay: Hs-Siglec9 ALPHAscreen SOP 20170721; conditions: 10 µM
Trypanosoma cruzi = assay: Trypanosoma cruzi phosphomannomutase and mannose-1-phosphate guanylyltransferase assay; format: functional; conditions: 10 µM
[5] = target: T2, Arginase-2, mitochondrial (Homo sapiens) (UniProt P78540); assay: in vitro enzyme assay to detect the production of urea directly proportional to the activity of Arginase II; format: functional; conditions: 33.3 µM; further: in the data most compounds retested in dose-response had high values
T2 sequence (whole entry): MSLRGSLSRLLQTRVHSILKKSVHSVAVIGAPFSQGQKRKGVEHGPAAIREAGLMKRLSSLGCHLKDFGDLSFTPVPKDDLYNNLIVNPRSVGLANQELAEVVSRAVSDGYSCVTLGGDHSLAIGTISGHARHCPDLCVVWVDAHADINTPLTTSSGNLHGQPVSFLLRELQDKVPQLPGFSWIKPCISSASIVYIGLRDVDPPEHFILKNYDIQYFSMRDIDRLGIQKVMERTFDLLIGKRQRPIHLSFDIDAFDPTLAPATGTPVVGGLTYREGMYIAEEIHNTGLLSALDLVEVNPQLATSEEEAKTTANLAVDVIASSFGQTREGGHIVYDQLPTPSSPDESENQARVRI

[6] = target: T3, Proteasome subunit beta (Trypanosoma cruzi) (UniProt O96673); assay: Trypanosoma cruzi proteasome chymotrypsin-like activity (TcProtChymo) assay.; further: in the data most compounds retested in dose-response had high values; format: functional; conditions: 9.37 µM
T3 sequence (whole entry): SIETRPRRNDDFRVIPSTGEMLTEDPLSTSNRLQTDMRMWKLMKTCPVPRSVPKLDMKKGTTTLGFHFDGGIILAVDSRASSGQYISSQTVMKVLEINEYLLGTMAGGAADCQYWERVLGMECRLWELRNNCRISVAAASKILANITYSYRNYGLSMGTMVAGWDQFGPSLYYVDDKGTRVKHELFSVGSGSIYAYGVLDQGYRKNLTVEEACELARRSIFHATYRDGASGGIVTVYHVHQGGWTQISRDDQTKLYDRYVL

Homo sapiens = organism: Homo sapiens; assay: To identify inhibition of the IFN signalling (Jak-Stat) pathway via expression of an eGFP reporter gene under the control of an IFN-stimulated response element (ISRE) containing MxA promoter.; format: functional; conditions: 30 µM
[7] = target: T4, Tyrosyl-tRNA synthetase, putative (Trypanosoma cruzi (strain CL Brener)) (UniProt Q4DSP6); assay: Trypanosoma cruzi tyrosyl tRNA synthetase (TcYRS) _High Tyrosine SOP; format: functional; conditions: 30 µM; further: in the data most compounds retested in dose-response had high values
T4 sequence (whole entry): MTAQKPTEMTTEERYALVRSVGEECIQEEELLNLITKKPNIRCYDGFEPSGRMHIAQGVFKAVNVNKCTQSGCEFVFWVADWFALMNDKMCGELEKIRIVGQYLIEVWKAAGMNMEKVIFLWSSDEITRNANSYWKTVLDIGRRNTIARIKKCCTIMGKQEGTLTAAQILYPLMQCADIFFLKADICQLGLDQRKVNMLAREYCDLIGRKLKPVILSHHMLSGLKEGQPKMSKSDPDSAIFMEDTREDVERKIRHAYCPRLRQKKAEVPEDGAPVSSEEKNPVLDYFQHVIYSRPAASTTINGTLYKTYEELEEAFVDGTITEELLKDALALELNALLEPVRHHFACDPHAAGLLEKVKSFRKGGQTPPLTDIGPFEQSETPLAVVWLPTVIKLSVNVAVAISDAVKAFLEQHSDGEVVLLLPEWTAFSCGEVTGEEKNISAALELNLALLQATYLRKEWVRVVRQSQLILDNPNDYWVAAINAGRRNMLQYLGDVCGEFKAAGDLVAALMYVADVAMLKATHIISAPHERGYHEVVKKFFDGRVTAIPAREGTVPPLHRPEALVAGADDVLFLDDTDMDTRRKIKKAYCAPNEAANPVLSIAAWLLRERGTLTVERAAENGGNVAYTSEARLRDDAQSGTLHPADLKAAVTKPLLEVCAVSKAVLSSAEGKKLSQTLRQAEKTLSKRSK

[8] = target: T4, Tyrosyl-tRNA synthetase, putative (Trypanosoma cruzi (strain CL Brener)); assay: Trypanosoma cruzi tyrosyl tRNA synthetase (TcYRS) SOP; format: functional; conditions: 30 µM
[9] = target: Chromo domain-containing protein 1 (Saccharomyces cerevisiae (strain ATCC 204508 / S288c) (Baker's yeast)) (UniProt P32657); assay: ScCHD-1 Enzyme Inhibition Assay; format: functional; conditions: 30 µM; further: in the data most compounds retested in dose-response had high values
Chromo domain-containing protein 1 (Saccharomyces cerevisiae (strain ATCC 204508 / S288c) (Baker's yeast)), sequence (P32657 whole entry, the tested form may be a part): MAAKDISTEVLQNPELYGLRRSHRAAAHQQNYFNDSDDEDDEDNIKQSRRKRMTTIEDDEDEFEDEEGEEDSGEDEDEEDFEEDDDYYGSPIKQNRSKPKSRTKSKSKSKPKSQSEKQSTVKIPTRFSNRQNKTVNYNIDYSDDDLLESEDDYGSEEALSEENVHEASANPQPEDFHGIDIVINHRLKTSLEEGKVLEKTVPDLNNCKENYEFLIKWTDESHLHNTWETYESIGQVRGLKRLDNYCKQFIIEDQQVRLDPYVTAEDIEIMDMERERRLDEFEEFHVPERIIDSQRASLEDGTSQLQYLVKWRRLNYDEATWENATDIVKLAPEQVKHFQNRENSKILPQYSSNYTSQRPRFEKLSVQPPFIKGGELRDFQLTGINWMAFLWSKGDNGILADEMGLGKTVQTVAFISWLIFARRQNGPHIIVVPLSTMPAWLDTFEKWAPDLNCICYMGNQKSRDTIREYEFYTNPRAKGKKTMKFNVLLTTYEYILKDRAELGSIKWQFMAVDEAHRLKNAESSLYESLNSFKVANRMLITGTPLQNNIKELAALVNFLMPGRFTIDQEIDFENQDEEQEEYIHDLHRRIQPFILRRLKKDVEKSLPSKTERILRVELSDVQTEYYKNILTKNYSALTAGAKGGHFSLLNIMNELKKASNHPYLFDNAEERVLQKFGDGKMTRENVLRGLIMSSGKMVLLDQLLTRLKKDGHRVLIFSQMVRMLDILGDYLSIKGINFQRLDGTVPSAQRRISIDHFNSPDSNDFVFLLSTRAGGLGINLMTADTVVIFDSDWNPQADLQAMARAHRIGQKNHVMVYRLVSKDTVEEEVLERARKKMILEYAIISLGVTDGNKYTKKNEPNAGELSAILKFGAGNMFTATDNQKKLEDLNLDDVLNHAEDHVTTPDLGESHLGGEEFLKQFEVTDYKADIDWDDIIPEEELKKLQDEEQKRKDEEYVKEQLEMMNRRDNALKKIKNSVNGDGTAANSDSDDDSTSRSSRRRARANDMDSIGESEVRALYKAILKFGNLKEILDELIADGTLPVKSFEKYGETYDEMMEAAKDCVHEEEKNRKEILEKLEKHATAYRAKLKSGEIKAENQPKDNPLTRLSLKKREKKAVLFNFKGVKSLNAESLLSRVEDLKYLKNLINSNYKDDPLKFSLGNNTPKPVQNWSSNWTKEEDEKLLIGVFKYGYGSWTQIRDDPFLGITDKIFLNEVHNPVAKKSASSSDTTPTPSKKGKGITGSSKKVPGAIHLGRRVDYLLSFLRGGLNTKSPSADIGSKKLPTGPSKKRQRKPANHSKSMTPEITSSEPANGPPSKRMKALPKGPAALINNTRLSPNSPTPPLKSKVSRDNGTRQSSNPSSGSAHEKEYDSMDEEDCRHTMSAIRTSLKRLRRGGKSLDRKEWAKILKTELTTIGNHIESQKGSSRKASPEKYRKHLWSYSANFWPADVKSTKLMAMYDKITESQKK

Protein translocase subunit SecA (Escherichia coli (strain K12)), sequence (P10408 whole entry): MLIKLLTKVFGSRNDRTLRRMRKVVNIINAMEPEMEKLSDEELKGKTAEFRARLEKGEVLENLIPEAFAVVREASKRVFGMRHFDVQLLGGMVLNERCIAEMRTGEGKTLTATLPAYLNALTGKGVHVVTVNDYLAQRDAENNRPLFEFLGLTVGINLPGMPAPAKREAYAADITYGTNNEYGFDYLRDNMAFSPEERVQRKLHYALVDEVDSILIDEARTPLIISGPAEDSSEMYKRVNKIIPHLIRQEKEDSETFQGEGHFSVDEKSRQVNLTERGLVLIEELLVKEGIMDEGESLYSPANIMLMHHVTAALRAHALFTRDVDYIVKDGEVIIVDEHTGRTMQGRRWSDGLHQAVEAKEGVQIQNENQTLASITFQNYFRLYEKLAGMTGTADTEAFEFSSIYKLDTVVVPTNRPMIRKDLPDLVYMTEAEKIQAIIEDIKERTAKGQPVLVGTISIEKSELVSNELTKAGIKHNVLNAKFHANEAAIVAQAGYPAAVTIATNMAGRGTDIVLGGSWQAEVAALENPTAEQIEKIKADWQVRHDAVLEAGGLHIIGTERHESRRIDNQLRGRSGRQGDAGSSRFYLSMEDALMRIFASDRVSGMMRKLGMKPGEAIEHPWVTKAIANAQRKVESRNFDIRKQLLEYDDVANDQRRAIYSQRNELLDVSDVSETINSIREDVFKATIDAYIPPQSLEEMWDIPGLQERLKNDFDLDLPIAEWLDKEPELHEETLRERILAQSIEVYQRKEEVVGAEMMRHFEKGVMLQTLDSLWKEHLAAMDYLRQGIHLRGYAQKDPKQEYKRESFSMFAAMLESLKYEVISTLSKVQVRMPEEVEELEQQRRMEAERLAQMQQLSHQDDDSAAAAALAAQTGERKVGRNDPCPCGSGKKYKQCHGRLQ
Sialic acid-binding Ig-like lectin 9 (Homo sapiens), sequence (Q9Y336 whole entry): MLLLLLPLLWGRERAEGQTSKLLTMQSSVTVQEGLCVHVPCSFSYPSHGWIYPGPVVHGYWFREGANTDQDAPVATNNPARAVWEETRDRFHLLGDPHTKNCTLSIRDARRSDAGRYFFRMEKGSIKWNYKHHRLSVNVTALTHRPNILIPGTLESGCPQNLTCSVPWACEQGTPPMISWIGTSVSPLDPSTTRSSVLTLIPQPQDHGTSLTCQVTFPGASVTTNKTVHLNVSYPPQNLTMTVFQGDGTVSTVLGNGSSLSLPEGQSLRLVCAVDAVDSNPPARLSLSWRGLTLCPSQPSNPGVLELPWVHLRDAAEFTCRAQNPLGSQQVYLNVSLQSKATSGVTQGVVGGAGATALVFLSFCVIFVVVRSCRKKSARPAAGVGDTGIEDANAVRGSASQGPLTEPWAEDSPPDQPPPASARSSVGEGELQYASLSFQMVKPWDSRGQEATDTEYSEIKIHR

SMILES | Percent Effect [1] [%] | Percent Effect [2] [%] | Percent Effect [3] [%] | Percent Effect [4] [%] | Percent Effect (Trypanosoma cruzi) [%] | Percent Effect [5] [%] | Percent Effect [6] [%] | Percent Effect (Homo sapiens) [%] | Percent Effect [7] [%] | Percent Effect [8] [%] | Percent Effect [9] [%]
CN1C(=O)C[C@@H]2[C@@H]1CCN2S(=O)(=O)Cc1ccccc1 | 2.57 | 2.74 | 4.04 | 13.8 | -0.595 | 2 | 2.83 | 1.27 | 3.12 | 3.7 | 6.94
O=C(Nc1ccc(F)cc1)N1C[C@H]2C[C@H](C(=O)N3CCOCC3)[C@@H](C1)O2 | -1.74 | 7.79 | 3.92 | 3.78 | 0.493 | 4.52 | 2.44 | 29.3 | 4.23 | 14.1 | -6.94
Cc1ccc(NC(=O)N(C)Cc2cnn(C)c2)cc1OCC(F)F | -9.52 | 2.7 | -18.9 | 28 | 12.4 | -11.2 | 6.67 | 11.9 | 3.45 | 23.5 | -16.1
Cc1nc(CCNC(=O)N2CCC(Cc3cnn(C)c3)C2)cs1 (centres undefined) | -5.52 | 2.63 | 9.75 | 4.12 | -0.682 | 116 | 19.9 | -10.1 | 2.13 | 5.2 | -2.02
O=C(CCN1CCC(C(=O)c2cc(F)ccc2F)CC1)NC1CC1 | -5.55 | 5.26 | 2.46 | 2.22 | -0.0974 | -1.18 | 12.4 | 16.9 | 3.19 | 15.6 | -3.85
CCCNC(=O)c1cnc(N(C)C)nc1COC | -3.99 | 9.33 | 7.82 | 8.88 | 2.75 | -2.99 | 8.69 | 13.2 | 1.06 | 10.3 | -3.99
CS(=O)(=O)N1Cc2nccn2CC(Cn2ncccc2=O)C1 (centres undefined) | -1.2 | 13.3 | 3.55 | 5.03 | -5.79 | -26 | 7.18 | 0.368 | 3.12 | 12.5 | -4.85
CN(CCCc1ccccc1)Cc1nc2c(cnn2C)c(=O)[nH]1 | -1.94 | 8.11 | -7.46 | -2.26 | -7.26 | 2.4 | 5.95 | 18.9 | 4.43 | 13.6 | -1.12
O=C(NCC1OCCc2cn(CC3CC3)nc21)c1ccsc1 (centres undefined) | -5.87 | 18.2 | 2.23 | -1.55 | 3.65 | 1.94 | 12.2 | 8.57 | 2.12 | 14.1 | -7.27
